About 7,900 targets were measured; listed, in parts, are those with a hit and a random draw of the rest. About 0.6% of all pairs of compound and target were hits.
Assays:
Assay in all cases: log2 fold change, soluble protein after heating vs DMSO (PISA); higher = thermal stabilisation; K562 cells, 10 uM, 30 min; active = over 0.2 and 3.5 SD of the protein, either way, in both replicates (recomputed)
erlotinib = compound: C#Cc1cccc(Nc2ncnc3cc(OCCOC)c(OCCOC)cc23)c1 [erlotinib]
In short: (§1)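 K562 cells (2×10^6 cells/mL) were treated with 10 μM compound for 30 min, and aliquots were heated for 3 min over 48°C-58°C. Pooled aliquots were extracted in PBS with 0.5% NP-40 at 4°C, and the supernatant after 21,000xg for 90 min was measured by TMTpro 16plex LC-MS/MS with channel sums equalised. Reported thermal stability, relative to control samples and from duplicates, is a log2 fold change.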

[1] = compound: C/C(=N\NC(=O)C1=CC(=CC=C1)S(=O)(=O)N2CCOCC2)/C3=C(C=CC(=C3)Cl)O
In short: as §1

[2] = compound: C1=CC(=C(C=C1Cl)C2=NC3=NC=CN=C3C(=N2)NC4=CC=NC=C4)F
In short: as §1

[3] = compound: C1=CC(=CC=C1C2=NC3=C(N2)C=C(C=C3)C(=O)N)OC4=CC=C(C=C4)Cl
In short: as §1

[4] = compound: C1=CC2=C(C=CC(=C2)/C=C\3/C(=O)NC(=NCC4=CC=CS4)S3)N=C1
In short: as §1

[5] = compound: C1=CC2=NC=CN=C2C=C1/C=C/3\C(=O)NC(=O)S3
In short: as §1

[6] = compound: C1=CC=C(C=C1)C2=NC(=C(N2)C3=CC=NC=C3)C4=CC(=C(C=C4)Cl)O
In short: as §1

[7] = compound: C1=CC=C2C(=C1)C3=NNC4=CC=CC(=C43)C2=O
In short: as §1

[8] = compound: C1CCN(C1)C(=O)NC2=CC=CC(=C2)NC3=NC=C(C(=N3)NCCC4=CN=CN4)Br
In short: as §1

[9] = compound: C1CN(CCC1(CC2=CC=C(C=C2)Cl)N)C3=NC=NC4=C3C=CN4
In short: as §1

Measured: log2 fold change

NDUFB10 (UniProt O96000)
inactive: erlotinib -0.009 | [1] -0.067 | [2] 0.018 | [3] 0.03 | [4] 0.06 | [5] 0.025 | [6] -0.038 | [7] -0.021 | [8] 0.026 | [9] 0.045

PAK1 isoform 2 (UniProt Q13153)
Chain of UniProt Q13153 (Q13153 whole entry, looked up): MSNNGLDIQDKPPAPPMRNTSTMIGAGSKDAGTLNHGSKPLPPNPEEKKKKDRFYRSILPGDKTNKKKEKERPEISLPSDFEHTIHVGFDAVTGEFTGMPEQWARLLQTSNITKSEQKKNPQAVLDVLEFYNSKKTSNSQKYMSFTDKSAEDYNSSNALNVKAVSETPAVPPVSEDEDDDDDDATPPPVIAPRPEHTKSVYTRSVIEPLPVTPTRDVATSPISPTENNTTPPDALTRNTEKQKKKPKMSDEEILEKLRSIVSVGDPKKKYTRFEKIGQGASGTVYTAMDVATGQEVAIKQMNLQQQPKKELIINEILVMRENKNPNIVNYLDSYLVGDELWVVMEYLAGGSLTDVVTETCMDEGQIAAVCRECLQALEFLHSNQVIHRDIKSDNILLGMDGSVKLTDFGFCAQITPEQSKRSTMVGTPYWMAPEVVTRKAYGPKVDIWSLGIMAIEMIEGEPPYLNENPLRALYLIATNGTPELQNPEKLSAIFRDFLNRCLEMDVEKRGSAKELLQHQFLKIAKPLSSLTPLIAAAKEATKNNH
inactive: erlotinib 0.063 | [1] 0.105 | [2] 0.067 | [3] -0.013 | [4] 0.009 | [5] 0.086 | [6] 0.027 | [7] -0.008 | [8] 0.014 | [9] 0.083

NCOA7 (UniProt Q8NI08)
inactive: erlotinib -0.027 | [1] 0.063 | [2] -0.047 | [3] 0.004 | [4] 0.07 | [5] -0.048 | [6] 0.014 | [7] 0.011 | [8] 0.024 | [9] 0.045

NOL11 (UniProt Q9H8H0)
inactive: erlotinib -0.019 | [1] -0.065 | [2] 0.015 | [3] -0.007 | [4] -0.038 | [5] 0.042 | [6] 0.027 | [7] -0.005 | [8] -0.014 | [9] 0.079

NUP210 (UniProt Q8TEM1)
inactive: erlotinib 0.021 | [1] 0.004 | [2] 0.06 | [3] -0.004 | [4] 0.011 | [5] 0.015 | [6] -0.018 | [7] -0.186 | [8] -0.009 | [9] 0.012

NUP98 (UniProt P52948)
inactive: erlotinib 0.063 | [1] 0.01 | [2] -0.085 | [3] -0.013 | [4] -0.011 | [5] 0.035 | [6] -0.015 | [7] -0.217 | [8] -0.06 | [9] -0.012

MYL12B (UniProt O14950)
inactive: erlotinib 0.016 | [1] 0.091 | [2] 0.02 | [3] 0.006 | [4] -0.072 | [5] -0.019 | [6] 0.157 | [7] 0.023 | [8] -0.045 | [9] 0.005

PAFAH1B2 (UniProt P68402)
Chain of UniProt P68402 (P68402 whole entry, looked up): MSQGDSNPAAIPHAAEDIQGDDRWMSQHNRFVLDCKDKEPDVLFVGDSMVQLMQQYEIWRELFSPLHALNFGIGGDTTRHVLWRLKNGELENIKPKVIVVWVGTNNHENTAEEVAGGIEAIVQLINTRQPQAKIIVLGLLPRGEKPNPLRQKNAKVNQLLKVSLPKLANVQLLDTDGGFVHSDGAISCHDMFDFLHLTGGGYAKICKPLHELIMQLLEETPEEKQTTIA
inactive: erlotinib 0.195 | [1] -0.088 | [2] 0.134 | [3] -0.016 | [4] -0.036 | [5] -0.034 | [6] 0.068 | [7] 0.027 | [8] 0.128 | [9] 0.047

NA, A0A0B4J2A0
inactive: erlotinib -0.037 | [1] 0.07 | [2] 0.065 | [3] -0.009 | [4] 0.037 | [5] 0.038 | [6] 0.108 | [7] 0.026 | [8] -0.055 | [9] -0.007

NELFCD (UniProt Q8IXH7)
inactive: erlotinib 0.096 | [1] 0.034 | [2] 0.121 | [3] -0.154 | [4] 0.056 | [5] 0.031 | [7] 0.06

NISCH (UniProt Q9Y2I1)
Chain of UniProt Q9Y2I1 (Q9Y2I1 whole entry, looked up): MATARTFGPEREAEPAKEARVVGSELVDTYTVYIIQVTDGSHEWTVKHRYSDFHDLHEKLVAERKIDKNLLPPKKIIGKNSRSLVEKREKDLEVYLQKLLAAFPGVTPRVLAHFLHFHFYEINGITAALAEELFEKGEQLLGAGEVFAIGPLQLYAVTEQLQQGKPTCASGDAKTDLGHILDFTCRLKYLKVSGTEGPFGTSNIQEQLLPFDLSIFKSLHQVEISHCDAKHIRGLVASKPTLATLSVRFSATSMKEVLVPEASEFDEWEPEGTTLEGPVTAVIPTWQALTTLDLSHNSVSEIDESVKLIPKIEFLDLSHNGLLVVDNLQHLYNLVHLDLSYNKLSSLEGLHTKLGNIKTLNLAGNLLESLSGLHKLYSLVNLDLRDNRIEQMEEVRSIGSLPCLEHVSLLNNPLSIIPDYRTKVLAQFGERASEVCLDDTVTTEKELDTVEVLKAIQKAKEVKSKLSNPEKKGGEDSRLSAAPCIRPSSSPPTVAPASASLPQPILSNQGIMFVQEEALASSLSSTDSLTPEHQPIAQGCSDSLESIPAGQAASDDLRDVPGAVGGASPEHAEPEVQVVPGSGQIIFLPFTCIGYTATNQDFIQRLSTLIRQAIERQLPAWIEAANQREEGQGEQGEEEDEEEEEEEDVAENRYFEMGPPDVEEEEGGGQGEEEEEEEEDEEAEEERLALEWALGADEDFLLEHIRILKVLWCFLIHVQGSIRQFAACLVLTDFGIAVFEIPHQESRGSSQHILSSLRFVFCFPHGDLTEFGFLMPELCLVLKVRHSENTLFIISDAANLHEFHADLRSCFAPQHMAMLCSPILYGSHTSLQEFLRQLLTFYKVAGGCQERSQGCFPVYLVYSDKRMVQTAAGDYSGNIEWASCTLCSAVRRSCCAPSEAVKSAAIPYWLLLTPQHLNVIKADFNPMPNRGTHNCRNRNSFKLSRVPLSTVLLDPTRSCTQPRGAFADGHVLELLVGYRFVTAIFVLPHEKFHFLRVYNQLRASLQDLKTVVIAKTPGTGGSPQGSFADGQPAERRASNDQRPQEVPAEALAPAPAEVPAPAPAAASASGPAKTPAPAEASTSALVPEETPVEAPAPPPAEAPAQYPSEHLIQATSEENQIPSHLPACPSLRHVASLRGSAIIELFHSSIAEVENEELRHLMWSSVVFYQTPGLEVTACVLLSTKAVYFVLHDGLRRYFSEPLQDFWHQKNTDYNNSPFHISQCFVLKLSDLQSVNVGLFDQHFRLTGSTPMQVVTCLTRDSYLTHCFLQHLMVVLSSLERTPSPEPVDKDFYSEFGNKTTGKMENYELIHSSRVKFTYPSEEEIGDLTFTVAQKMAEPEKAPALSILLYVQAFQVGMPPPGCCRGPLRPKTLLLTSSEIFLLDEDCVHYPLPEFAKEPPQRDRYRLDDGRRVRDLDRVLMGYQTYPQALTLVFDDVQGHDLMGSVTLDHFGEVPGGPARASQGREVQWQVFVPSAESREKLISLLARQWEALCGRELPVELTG
inactive: erlotinib 0.141 | [1] 0.1 | [2] -0.083 | [3] 0.026 | [4] 0.089 | [5] 0.068 | [6] 0.044 | [7] -0.144 | [8] 0.039 | [9] -0.032

NEK3 (UniProt P51956)
inactive: erlotinib 0.003 | [1] -0.011 | [2] 0.096 | [3] 0.06 | [4] -0.063 | [6] 0.039 | [7] -0.05 | [8] -0.141 | [9] 0.103

MMADHC (UniProt Q9H3L0)
inactive: erlotinib 0.088 | [1] -0.002 | [3] -0.034 | [4] -0.031 | [5] -0.105 | [6] -0.039 | [7] 0.073 | [8] 0.014 | [9] 0.083

ORC5 (UniProt O43913)
inactive: erlotinib 0.089 | [1] 0.177 | [3] 0.046 | [4] 0.05 | [5] 0.062 | [6] 0.031 | [7] 0.01 | [8] -0.13 | [9] -0.026

NDUFB1 (UniProt O75438)
inactive: erlotinib -0.015 | [1] -0.016 | [2] 0.209 | [3] 0.053 | [4] -0.102 | [5] 0.039 | [7] 0.079 | [8] -0.05 | [9] -0.006

MND1 (UniProt Q9BWT6)
inactive: erlotinib -0.068 | [1] 0.034 | [2] -0.003 | [3] -0.002 | [4] -0.011 | [5] 0.015 | [6] -0.019 | [7] 0.009 | [8] -0.081 | [9] -0.017

MLX (UniProt Q9UH92)
inactive: erlotinib 0.038 | [1] 0.135 | [2] -0.057 | [3] 0.062 | [4] 0.032 | [5] -0.094 | [6] -0.041 | [7] -0.076 | [8] -0.012 | [9] -0.143

MRFAP1 (UniProt Q9Y605)
inactive: erlotinib -0.007 | [1] -0.019 | [3] -0.013 | [4] -0.334 | [5] 0.014 | [6] -0.045 | [7] 0.141 | [8] -0.162 | [9] -0.106

OPA1 isoform 2 (UniProt O60313)
inactive: erlotinib 0.041 | [1] 0.081 | [2] 0.031 | [3] -0.021 | [4] 0.07 | [5] 0.01 | [6] 0.126 | [7] 0.027 | [8] -0.006 | [9] 0.078

OSBPL3 (UniProt Q9H4L5)
Chain of UniProt Q9H4L5 (Q9H4L5 whole entry, looked up): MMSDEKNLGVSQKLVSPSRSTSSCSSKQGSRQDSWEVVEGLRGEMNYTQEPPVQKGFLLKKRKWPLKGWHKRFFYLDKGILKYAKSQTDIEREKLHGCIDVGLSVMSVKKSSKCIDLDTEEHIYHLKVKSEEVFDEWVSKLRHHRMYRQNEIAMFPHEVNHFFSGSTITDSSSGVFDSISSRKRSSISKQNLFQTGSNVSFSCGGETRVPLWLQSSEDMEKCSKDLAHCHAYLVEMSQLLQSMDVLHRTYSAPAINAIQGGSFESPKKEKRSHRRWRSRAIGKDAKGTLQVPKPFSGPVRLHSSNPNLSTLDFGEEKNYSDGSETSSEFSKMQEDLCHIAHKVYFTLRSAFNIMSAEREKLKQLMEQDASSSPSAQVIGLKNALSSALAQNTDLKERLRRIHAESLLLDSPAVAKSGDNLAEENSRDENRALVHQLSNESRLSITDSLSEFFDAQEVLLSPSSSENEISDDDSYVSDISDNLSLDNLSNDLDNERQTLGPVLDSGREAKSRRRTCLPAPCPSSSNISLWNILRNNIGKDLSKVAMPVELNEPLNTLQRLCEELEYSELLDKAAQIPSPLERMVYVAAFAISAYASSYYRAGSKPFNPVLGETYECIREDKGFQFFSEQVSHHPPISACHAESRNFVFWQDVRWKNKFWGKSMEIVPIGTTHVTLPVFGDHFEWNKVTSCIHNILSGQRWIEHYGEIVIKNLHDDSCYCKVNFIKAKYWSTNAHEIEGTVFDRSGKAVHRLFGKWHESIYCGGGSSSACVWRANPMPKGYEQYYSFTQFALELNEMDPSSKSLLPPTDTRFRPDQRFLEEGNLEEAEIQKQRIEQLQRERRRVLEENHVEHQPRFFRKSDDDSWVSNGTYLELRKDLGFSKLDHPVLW
active: erlotinib 1.67
inactive: [1] 0.15 | [2] -0.147 | [3] 0.165 | [4] 0.094 | [6] 0.255 | [7] 0.16 | [8] -0.021 | [9] -0.078

NAGPA (UniProt Q9UK23)
Chain of UniProt Q9UK23 (Q9UK23 whole entry, looked up): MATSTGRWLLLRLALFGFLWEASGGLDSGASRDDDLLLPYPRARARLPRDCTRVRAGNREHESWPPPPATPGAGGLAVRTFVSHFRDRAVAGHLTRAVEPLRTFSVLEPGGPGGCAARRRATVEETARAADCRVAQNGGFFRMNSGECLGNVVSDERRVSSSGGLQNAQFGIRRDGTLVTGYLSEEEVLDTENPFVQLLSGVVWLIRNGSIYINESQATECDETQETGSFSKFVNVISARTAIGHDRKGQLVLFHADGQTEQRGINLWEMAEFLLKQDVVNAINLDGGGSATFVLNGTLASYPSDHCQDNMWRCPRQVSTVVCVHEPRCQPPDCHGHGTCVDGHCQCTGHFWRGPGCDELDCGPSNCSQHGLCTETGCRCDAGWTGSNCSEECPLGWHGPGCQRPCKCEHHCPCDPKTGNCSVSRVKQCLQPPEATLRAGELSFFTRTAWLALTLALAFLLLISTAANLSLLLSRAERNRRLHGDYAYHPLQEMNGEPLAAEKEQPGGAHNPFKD
inactive: erlotinib 0.046 | [1] 0.023 | [2] 0.046 | [3] 0.056 | [4] 0.033 | [5] -0.018 | [7] -0.025 | [8] -0.013 | [9] 0.148

MRPL46 (UniProt Q9H2W6)
inactive: erlotinib -0.025 | [1] -0.008 | [2] 0 | [3] 0.011 | [4] -0.054 | [5] -0.001 | [6] 0.046 | [7] 0.164 | [8] -0.031 | [9] -0.075

NNMT (UniProt P40261)
Chain of UniProt P40261 (P40261 whole entry, looked up): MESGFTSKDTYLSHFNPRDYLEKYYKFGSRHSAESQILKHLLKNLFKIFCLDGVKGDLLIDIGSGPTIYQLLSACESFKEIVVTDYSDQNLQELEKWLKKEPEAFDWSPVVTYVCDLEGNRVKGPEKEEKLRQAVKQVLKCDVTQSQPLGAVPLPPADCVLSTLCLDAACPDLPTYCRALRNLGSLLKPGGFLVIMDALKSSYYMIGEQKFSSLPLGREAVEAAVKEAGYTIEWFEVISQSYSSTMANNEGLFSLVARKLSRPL
inactive: erlotinib 0.037 | [1] 0.062 | [2] 0.123 | [3] 0.021 | [4] 0.074 | [5] 0 | [7] 0.028 | [8] 0.045 | [9] 0.043

NFX1 (UniProt Q12986)
Chain of UniProt Q12986 (Q12986 whole entry, looked up): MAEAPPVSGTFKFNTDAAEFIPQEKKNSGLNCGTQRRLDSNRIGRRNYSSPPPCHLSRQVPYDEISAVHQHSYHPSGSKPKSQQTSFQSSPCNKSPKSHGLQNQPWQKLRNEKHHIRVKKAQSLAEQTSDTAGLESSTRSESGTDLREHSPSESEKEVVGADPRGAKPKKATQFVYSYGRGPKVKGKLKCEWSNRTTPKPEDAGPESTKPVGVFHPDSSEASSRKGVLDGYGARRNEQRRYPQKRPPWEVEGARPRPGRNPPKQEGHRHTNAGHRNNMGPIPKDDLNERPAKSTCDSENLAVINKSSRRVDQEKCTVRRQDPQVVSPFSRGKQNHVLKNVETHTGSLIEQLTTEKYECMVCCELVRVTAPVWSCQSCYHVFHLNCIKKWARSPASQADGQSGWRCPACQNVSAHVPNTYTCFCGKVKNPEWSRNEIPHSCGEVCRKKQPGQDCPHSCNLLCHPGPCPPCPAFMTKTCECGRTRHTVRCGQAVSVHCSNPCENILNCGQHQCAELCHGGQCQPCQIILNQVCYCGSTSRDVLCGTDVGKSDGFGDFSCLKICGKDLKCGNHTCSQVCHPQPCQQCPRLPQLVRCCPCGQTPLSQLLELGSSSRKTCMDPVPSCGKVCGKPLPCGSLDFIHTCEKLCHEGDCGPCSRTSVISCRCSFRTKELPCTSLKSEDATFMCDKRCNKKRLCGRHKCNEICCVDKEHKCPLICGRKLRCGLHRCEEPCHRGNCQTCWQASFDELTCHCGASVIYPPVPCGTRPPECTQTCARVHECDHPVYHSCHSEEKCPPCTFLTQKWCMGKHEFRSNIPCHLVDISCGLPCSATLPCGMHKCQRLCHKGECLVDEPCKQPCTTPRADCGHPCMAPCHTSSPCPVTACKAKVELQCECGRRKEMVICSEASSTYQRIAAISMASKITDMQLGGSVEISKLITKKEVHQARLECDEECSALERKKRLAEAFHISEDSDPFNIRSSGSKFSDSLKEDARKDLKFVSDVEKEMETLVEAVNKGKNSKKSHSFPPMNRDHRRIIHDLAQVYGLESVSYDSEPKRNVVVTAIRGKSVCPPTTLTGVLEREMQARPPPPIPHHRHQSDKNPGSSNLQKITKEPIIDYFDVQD
inactive: erlotinib 0.065 | [1] -0.024 | [2] -0.26 | [3] 0.058 | [4] 0.042 | [5] -0.069 | [6] -0.039 | [7] -0.107 | [8] 0.014 | [9] 0.048

From the supplement of paper PMC10849652
